# How the values were obtained:
# Assay in all cases: SPOT peptide array binding signal intensity (averaged, normalized) (arbitrary units (background-subtracted, floor 0; scale differs between SH3 domains)); higher = stronger binding of the SH3 domain to the peptide
# AgAbp1 = biological target: AgAbp1
# Summary of the method: (§1)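 GST-fused SH3 domains from four yeast species were expressed in E. coli BL21(DE3), purified on glutathione Sepharose and incubated at 10 μg/ml overnight at 4°C in TBS-based blocking buffer on cellulose membranes carrying synthetic 15-mer peptides, with cysteines replaced by serines. Bound protein was detected with anti-GST antibody, an HRP anti-mouse secondary and luminol, then imaged and quantified with Genespotter. Binding signal is the normalized, background-subtracted spot intensity averaged over replicates, in arbitrary units that differ between domains.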
# AgBbc1 = biological target: AgBbc1
# Summary of the method: as §1
# AgBem1-D1 = biological target: AgBem1-D1
# Summary of the method: as §1
# AgBzz1-D1 = biological target: AgBzz1-D1
# Summary of the method: as §1
# AgBzz1-D2 = biological target: AgBzz1-D2
# Summary of the method: as §1
# AgCyk3 = biological target: AgCyk3
# Summary of the method: as §1
# AgFus1 = biological target: AgFus1
# Summary of the method: as §1
# AgHof1 = biological target: AgHof1
# Summary of the method: as §1
# AgHse1 = biological target: AgHse1
# Summary of the method: as §1
# AgLsb1 = biological target: AgLsb1
# Summary of the method: as §1
# AgLsb4 = biological target: AgLsb4
# Summary of the method: as §1
# AgMyo5 = biological target: AgMyo5
# Summary of the method: as §1
# AgNbp2 = biological target: AgNbp2
# Summary of the method: as §1
# AgRvs167 = biological target: AgRvs167
# Summary of the method: as §1
# AgSho1 = biological target: AgSho1
# Summary of the method: as §1
# AgSla1-D1-D2 = biological target: AgSla1-D1-D2
# Summary of the method: as §1
# AgSla1-D3 = biological target: AgSla1-D3
# Summary of the method: as §1
# CaAbp1-D1 = biological target: CaAbp1-D1
# Summary of the method: as §1
# CaAbp1-D2 = biological target: CaAbp1-D2
# Summary of the method: as §1
# CaBbc1 = biological target: CaBbc1
# Summary of the method: as §1
# CaBem1-D1 = biological target: CaBem1-D1
# Summary of the method: as §1
# CaBzz1-D1 = biological target: CaBzz1-D1
# Summary of the method: as §1
# CaBzz1-D2 = biological target: CaBzz1-D2
# Summary of the method: as §1
# CaCyk3 = biological target: CaCyk3
# Summary of the method: as §1
# CaFus1 = biological target: CaFus1
# Summary of the method: as §1
# CaHof1 = biological target: CaHof1
# Summary of the method: as §1
# CaHse1 = biological target: CaHse1
# Summary of the method: as §1
# CaLsb1 = biological target: CaLsb1
# Summary of the method: as §1
# CaLsb4 = biological target: CaLsb4
# Summary of the method: as §1
# CaMyo5 = biological target: CaMyo5
# Summary of the method: as §1
# CaNbp2 = biological target: CaNbp2
# Summary of the method: as §1
# CaRvs167 = biological target: CaRvs167
# Summary of the method: as §1
# CaRvs167-3 = biological target: CaRvs167-3
# Summary of the method: as §1
# CaSho1 = biological target: CaSho1
# Summary of the method: as §1
# CaSla1-D1-D2 = biological target: CaSla1-D1-D2
# Summary of the method: as §1
# CaSla1-D3 = biological target: CaSla1-D3
# Summary of the method: as §1
# ScAbp1 = biological target: ScAbp1
# Summary of the method: as §1
# ScBbc1 = biological target: ScBbc1
# Summary of the method: as §1
# ScBem1-D1 = biological target: ScBem1-D1
# Summary of the method: as §1
# ScBzz1-D1 = biological target: ScBzz1-D1
# Summary of the method: as §1
# ScBzz1-D2 = biological target: ScBzz1-D2
# Summary of the method: as §1
# ScCyk3 = biological target: ScCyk3
# Summary of the method: as §1
# ScFus1 = biological target: ScFus1
# Summary of the method: as §1
# ScHof1 = biological target: ScHof1
# Summary of the method: as §1
# ScHse1 = biological target: ScHse1
# Summary of the method: as §1
# ScLsb1 = biological target: ScLsb1
# Summary of the method: as §1
# ScLsb2 = biological target: ScLsb2
# Summary of the method: as §1
# ScLsb3 = biological target: ScLsb3
# Summary of the method: as §1
# ScLsb4 = biological target: ScLsb4
# Summary of the method: as §1
# ScMyo3 = biological target: ScMyo3
# Summary of the method: as §1
# ScMyo5 = biological target: ScMyo5
# Summary of the method: as §1
# ScNbp2 = biological target: ScNbp2
# Summary of the method: as §1
# ScPex13 = biological target: ScPex13
# Summary of the method: as §1
# ScRvs167 = biological target: ScRvs167
# Summary of the method: as §1
# ScSho1 = biological target: ScSho1
# Summary of the method: as §1
# ScSla1-D1-D2 = biological target: ScSla1-D1-D2
# Summary of the method: as §1
# ScSla1-D3 = biological target: ScSla1-D3
# Summary of the method: as §1
# SpAbp1-D1 = biological target: SpAbp1-D1
# Summary of the method: as §1
# SpBbc1 = biological target: SpBbc1
# Summary of the method: as §1
# SpBzz1-D1 = biological target: SpBzz1-D1
# Summary of the method: as §1
# SpBzz1-D2 = biological target: SpBzz1-D2
# Summary of the method: as §1
# SpCyk3 = biological target: SpCyk3
# Summary of the method: as §1
# SpHof1 = biological target: SpHof1
# Summary of the method: as §1
# SpHof1-2 = biological target: SpHof1-2
# Summary of the method: as §1
# SpHof1-3 = biological target: SpHof1-3
# Summary of the method: as §1
# SpHse1 = biological target: SpHse1
# Summary of the method: as §1
# SpLsb1 = biological target: SpLsb1
# Summary of the method: as §1
# SpLsb4 = biological target: SpLsb4
# Summary of the method: as §1
# SpMyo1 = biological target: SpMyo1
# Summary of the method: as §1
# SpNbp2 = biological target: SpNbp2
# Summary of the method: as §1
# SpPex13 = biological target: SpPex13
# Summary of the method: as §1
# SpRvs167 = biological target: SpRvs167
# Summary of the method: as §1
# SpSla1-D1-D2 = biological target: SpSla1-D1-D2
# Summary of the method: as §1
# SpSla1-D3 = biological target: SpSla1-D3
# Summary of the method: as §1
binder,measurement,setting,value
IPSRPAPKPPSSASA,SPOT peptide array binding signal intensity,AgAbp1,14
same,SPOT peptide array binding signal intensity,AgBbc1,289
same,SPOT peptide array binding signal intensity,AgBem1-D1,35
same,SPOT peptide array binding signal intensity,AgBzz1-D1,18
same,SPOT peptide array binding signal intensity,AgBzz1-D2,19
same,SPOT peptide array binding signal intensity,AgCyk3,1
same,SPOT peptide array binding signal intensity,AgFus1,≤ 0
same,SPOT peptide array binding signal intensity,AgHof1,≤ 0
same,SPOT peptide array binding signal intensity,AgHse1,50.5
same,SPOT peptide array binding signal intensity,AgLsb1,475
same,SPOT peptide array binding signal intensity,AgLsb4,12
same,SPOT peptide array binding signal intensity,AgMyo5,1790
same,SPOT peptide array binding signal intensity,AgNbp2,8100
same,SPOT peptide array binding signal intensity,AgRvs167,1.67
same,SPOT peptide array binding signal intensity,AgSho1,≤ 0
same,SPOT peptide array binding signal intensity,AgSla1-D1-D2,16
same,SPOT peptide array binding signal intensity,AgSla1-D3,3.25
same,SPOT peptide array binding signal intensity,CaAbp1-D1,102
same,SPOT peptide array binding signal intensity,CaAbp1-D2,128
same,SPOT peptide array binding signal intensity,CaBbc1,1300
same,SPOT peptide array binding signal intensity,CaBem1-D1,1620
same,SPOT peptide array binding signal intensity,CaBzz1-D1,1550
same,SPOT peptide array binding signal intensity,CaBzz1-D2,1510
same,SPOT peptide array binding signal intensity,CaCyk3,190
same,SPOT peptide array binding signal intensity,CaFus1,30
same,SPOT peptide array binding signal intensity,CaHof1,≤ 0
same,SPOT peptide array binding signal intensity,CaHse1,1.25
same,SPOT peptide array binding signal intensity,CaLsb1,1.25
same,SPOT peptide array binding signal intensity,CaLsb4,53.5
same,SPOT peptide array binding signal intensity,CaMyo5,156
same,SPOT peptide array binding signal intensity,CaNbp2,4920
same,SPOT peptide array binding signal intensity,CaRvs167,17
same,SPOT peptide array binding signal intensity,CaRvs167-3,2
same,SPOT peptide array binding signal intensity,CaSho1,≤ 0
same,SPOT peptide array binding signal intensity,CaSla1-D1-D2,2030
same,SPOT peptide array binding signal intensity,CaSla1-D3,46.5
same,SPOT peptide array binding signal intensity,ScAbp1,65
same,SPOT peptide array binding signal intensity,ScBbc1,502
same,SPOT peptide array binding signal intensity,ScBem1-D1,≤ 0
same,SPOT peptide array binding signal intensity,ScBzz1-D1,16
same,SPOT peptide array binding signal intensity,ScBzz1-D2,10
same,SPOT peptide array binding signal intensity,ScCyk3,≤ 0
same,SPOT peptide array binding signal intensity,ScFus1,4
same,SPOT peptide array binding signal intensity,ScHof1,1
same,SPOT peptide array binding signal intensity,ScHse1,40
same,SPOT peptide array binding signal intensity,ScLsb1,6
same,SPOT peptide array binding signal intensity,ScLsb2,55
same,SPOT peptide array binding signal intensity,ScLsb3,197
same,SPOT peptide array binding signal intensity,ScLsb4,9
same,SPOT peptide array binding signal intensity,ScMyo3,3540
same,SPOT peptide array binding signal intensity,ScMyo5,1990
same,SPOT peptide array binding signal intensity,ScNbp2,5880
same,SPOT peptide array binding signal intensity,ScPex13,2620
same,SPOT peptide array binding signal intensity,ScRvs167,149
same,SPOT peptide array binding signal intensity,ScSho1,≤ 0
same,SPOT peptide array binding signal intensity,ScSla1-D1-D2,6020
same,SPOT peptide array binding signal intensity,ScSla1-D3,233
same,SPOT peptide array binding signal intensity,SpAbp1-D1,40
same,SPOT peptide array binding signal intensity,SpBbc1,65
same,SPOT peptide array binding signal intensity,SpBzz1-D1,404
same,SPOT peptide array binding signal intensity,SpBzz1-D2,71.5
same,SPOT peptide array binding signal intensity,SpCyk3,2
same,SPOT peptide array binding signal intensity,SpHof1,≤ 0
same,SPOT peptide array binding signal intensity,SpHof1-2,≤ 0
same,SPOT peptide array binding signal intensity,SpHof1-3,≤ 0
same,SPOT peptide array binding signal intensity,SpHse1,52
same,SPOT peptide array binding signal intensity,SpLsb1,13.5
same,SPOT peptide array binding signal intensity,SpLsb4,136
same,SPOT peptide array binding signal intensity,SpMyo1,3740
same,SPOT peptide array binding signal intensity,SpNbp2,65
same,SPOT peptide array binding signal intensity,SpPex13,93.5
same,SPOT peptide array binding signal intensity,SpRvs167,202
same,SPOT peptide array binding signal intensity,SpSla1-D1-D2,≤ 0
same,SPOT peptide array binding signal intensity,SpSla1-D3,3
